Reference: PMC7862700, “An all-to-all approach to the identification of sequence-specific readers for epigenetic DNA modifications on cytosine”

Legend:
Experiment in all cases: DAPPL (digital affinity profiling via proximity ligation, sequencing); 10 mM Tris-HCl pH 7.5, 50 mM NaCl, 1 mM DTT, 4% glycerol, room temperature, 30 min; GST-TFs on glutathione beads, 16-mer random dsDNA library, 0.1% formaldehyde crosslink after washing; high values mean tight binding
Conditions in all cases: protein: recombinant; tags: N-terminal GST; dsDNA, one strand shown
FEV = target: T1, FEV (Homo sapiens, UniProt Q99581 1-238)
T1 sequence: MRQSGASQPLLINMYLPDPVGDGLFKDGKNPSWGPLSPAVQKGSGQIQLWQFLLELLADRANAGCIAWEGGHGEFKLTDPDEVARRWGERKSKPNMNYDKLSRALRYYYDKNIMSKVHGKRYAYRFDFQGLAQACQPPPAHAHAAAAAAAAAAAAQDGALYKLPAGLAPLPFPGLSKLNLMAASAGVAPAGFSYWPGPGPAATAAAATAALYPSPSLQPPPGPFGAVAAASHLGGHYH
Outline: (§1)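 Yeast served to express human transcription factors as GST fusions, which were then captured on glutathione beads and labelled with DNA barcodes. Pooled with a tag-only sample, they were incubated with 200 nmole of a 16-mer random double-stranded DNA library for 30 min at room temperature in Tris/NaCl/DTT/glycerol buffer, washed, crosslinked with 0.1% formaldehyde, ligated by proximity, amplified by PCR and sequenced. Dividing each hexamer's read frequency for a factor by its frequency for the tag-only sample gives the binding signal.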

ETV5 = ETV5 (Homo sapiens, UniProt P41161 1-510)
Outline: as §1

SPIC = target: T2, SPIC (Homo sapiens, UniProt Q8N5J4 1-248)
T2 sequence: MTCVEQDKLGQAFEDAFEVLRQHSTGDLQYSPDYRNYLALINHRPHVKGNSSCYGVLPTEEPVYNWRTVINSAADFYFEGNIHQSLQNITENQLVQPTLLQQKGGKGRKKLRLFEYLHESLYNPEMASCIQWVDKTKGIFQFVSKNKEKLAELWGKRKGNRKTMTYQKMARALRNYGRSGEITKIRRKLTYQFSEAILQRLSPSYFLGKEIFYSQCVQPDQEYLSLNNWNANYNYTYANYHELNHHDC
Outline: as §1

ELF4 = ELF4 (Homo sapiens, UniProt Q99607 1-663)
Outline: as §1

ELK4 = target: T3, ELK4 (Homo sapiens, UniProt P28324-2 1-405)
T3 sequence: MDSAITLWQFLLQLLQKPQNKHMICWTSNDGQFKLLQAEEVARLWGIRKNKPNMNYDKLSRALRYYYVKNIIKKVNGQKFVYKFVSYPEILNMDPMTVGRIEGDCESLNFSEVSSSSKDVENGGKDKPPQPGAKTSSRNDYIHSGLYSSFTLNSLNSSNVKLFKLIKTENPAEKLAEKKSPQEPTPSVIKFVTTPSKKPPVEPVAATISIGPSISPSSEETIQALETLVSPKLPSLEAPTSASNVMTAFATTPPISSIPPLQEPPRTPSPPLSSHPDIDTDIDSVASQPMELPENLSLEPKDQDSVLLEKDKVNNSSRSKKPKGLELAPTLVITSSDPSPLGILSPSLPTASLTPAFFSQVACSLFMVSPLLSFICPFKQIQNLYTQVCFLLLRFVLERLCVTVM
Outline: as §1

ETV2 = target: T4, ETV2 (Homo sapiens, UniProt O00321 1-342)
T4 sequence: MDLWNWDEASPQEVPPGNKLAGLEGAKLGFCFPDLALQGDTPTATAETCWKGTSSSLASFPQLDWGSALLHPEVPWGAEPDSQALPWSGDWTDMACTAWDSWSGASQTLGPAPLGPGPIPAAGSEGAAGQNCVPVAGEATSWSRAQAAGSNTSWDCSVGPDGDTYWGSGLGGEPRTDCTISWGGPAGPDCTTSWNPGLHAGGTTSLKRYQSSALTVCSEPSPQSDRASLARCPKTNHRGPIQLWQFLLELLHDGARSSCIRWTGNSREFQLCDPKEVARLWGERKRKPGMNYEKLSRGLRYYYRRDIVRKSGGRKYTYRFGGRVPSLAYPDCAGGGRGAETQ
Outline: as §1

ELF3 = target: T5, ELF3 (Homo sapiens, UniProt P78545 1-371)
T5 sequence: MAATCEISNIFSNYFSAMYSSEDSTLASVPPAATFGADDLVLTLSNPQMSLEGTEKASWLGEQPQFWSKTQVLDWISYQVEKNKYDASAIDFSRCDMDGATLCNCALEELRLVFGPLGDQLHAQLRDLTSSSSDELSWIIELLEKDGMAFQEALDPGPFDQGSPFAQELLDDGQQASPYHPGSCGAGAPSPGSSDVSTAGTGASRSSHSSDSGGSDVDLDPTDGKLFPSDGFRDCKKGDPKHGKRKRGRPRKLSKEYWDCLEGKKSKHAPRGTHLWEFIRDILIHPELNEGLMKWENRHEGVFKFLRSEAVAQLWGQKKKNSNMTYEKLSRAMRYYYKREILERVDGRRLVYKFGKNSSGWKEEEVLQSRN
Outline: as §1

ETV1 = ETV1 (Homo sapiens, UniProt P50549 1-477)
Outline: as §1

ERF = target: T6, ERF (Homo sapiens, UniProt P50548 1-548)
T6 sequence: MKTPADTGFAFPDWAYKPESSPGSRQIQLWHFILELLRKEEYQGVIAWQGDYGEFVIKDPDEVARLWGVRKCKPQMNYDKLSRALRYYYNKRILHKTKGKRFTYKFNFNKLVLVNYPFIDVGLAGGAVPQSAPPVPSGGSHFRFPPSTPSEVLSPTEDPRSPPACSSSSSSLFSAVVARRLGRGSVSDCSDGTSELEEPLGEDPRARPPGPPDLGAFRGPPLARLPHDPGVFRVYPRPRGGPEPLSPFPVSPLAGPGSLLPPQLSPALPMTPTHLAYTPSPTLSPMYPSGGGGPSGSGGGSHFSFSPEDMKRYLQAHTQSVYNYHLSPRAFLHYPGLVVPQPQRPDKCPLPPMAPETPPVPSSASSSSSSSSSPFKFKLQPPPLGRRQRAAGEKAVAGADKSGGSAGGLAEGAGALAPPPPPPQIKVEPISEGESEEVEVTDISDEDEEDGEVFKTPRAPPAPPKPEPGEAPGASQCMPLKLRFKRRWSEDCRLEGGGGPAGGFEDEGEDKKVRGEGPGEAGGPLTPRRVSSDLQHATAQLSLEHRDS
Outline: as §1

ETV3L = target: T7, ETV3L (Homo sapiens, UniProt Q6ZN32 1-361)
T7 sequence: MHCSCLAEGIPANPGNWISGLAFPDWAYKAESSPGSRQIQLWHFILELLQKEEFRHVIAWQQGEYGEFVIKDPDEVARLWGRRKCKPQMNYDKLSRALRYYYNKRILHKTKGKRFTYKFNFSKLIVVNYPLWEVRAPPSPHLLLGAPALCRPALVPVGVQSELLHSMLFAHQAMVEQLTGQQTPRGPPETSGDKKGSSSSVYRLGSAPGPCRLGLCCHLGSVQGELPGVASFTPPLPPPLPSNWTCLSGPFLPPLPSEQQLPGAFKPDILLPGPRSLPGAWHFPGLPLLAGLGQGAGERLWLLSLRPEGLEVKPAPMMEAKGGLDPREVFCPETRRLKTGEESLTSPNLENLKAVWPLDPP
Outline: as §1

ETS2 = target: T8, ETS2 (Homo sapiens, UniProt P15036 1-469)
T8 sequence: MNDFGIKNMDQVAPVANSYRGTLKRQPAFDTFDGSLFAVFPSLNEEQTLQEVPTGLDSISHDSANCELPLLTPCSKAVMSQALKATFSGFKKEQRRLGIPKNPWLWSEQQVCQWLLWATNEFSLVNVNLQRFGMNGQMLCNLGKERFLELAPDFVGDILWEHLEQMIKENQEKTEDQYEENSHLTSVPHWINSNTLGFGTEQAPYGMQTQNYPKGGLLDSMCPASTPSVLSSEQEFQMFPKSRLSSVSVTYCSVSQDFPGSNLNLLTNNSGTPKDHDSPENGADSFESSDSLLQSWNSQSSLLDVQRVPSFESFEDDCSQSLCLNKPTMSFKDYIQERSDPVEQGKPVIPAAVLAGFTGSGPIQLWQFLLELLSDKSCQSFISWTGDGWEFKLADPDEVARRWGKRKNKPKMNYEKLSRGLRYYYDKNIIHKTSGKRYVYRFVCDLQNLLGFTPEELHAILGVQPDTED
Outline: as §1

SPDEF = target: T9, SPDEF (Homo sapiens, UniProt O95238 1-335)
T9 sequence: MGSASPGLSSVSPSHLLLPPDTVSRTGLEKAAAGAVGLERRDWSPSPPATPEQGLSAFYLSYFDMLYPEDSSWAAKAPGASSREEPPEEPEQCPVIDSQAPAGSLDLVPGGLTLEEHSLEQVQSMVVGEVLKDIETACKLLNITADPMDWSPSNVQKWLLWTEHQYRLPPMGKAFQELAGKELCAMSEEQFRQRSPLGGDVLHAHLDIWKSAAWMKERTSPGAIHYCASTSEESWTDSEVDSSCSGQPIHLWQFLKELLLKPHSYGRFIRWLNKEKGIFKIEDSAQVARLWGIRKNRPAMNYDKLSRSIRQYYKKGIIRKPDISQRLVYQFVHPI
Outline: as §1

ETV7 = target: T10, ETV7 (Homo sapiens, UniProt Q9Y603 1-341)
T10 sequence: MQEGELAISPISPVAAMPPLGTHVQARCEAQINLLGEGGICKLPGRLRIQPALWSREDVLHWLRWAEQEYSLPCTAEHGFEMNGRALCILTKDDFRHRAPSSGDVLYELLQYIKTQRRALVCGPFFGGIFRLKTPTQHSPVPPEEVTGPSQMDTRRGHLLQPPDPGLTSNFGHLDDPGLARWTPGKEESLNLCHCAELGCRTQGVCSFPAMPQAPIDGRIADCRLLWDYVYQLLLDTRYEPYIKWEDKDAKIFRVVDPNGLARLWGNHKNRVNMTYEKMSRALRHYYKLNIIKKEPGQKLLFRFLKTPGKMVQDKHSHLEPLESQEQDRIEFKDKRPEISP
Outline: as §1

ELF5 = target: T11, ELF5 (Homo sapiens, UniProt Q9UKW6-2 1-255)
T11 sequence: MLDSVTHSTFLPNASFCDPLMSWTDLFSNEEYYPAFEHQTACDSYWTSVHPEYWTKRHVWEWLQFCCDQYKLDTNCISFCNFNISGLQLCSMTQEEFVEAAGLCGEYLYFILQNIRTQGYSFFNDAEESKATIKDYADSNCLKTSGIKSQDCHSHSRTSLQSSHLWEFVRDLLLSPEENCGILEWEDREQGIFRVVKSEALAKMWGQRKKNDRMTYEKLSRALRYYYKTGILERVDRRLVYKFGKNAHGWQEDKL
Outline: as §1

ETV3 = target: T12, ETV3 (Homo sapiens, UniProt P41162-2 1-143)
T12 sequence: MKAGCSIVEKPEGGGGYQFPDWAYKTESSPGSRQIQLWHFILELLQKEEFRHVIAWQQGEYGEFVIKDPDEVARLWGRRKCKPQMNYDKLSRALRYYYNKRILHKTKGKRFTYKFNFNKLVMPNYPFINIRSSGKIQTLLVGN
Outline: as §1

ETV6 = ETV6 (Homo sapiens, UniProt P41212 1-452)
Outline: as §1

Chain of ETV5 (P41161 whole entry): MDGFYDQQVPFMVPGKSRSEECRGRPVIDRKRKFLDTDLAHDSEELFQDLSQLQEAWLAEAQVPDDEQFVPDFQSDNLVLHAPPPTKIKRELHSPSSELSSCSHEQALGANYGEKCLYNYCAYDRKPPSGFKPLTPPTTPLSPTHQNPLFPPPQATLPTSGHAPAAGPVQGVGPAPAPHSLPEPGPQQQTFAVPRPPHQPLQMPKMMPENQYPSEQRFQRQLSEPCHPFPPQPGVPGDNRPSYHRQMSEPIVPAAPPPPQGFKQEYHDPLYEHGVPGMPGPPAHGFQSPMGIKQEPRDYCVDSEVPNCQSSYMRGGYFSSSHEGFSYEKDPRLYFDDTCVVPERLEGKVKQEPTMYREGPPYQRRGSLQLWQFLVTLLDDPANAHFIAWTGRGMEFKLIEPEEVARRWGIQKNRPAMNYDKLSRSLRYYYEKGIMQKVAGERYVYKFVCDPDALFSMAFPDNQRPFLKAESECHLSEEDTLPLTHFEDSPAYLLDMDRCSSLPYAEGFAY
Chain of ETV1 (P50549 whole entry): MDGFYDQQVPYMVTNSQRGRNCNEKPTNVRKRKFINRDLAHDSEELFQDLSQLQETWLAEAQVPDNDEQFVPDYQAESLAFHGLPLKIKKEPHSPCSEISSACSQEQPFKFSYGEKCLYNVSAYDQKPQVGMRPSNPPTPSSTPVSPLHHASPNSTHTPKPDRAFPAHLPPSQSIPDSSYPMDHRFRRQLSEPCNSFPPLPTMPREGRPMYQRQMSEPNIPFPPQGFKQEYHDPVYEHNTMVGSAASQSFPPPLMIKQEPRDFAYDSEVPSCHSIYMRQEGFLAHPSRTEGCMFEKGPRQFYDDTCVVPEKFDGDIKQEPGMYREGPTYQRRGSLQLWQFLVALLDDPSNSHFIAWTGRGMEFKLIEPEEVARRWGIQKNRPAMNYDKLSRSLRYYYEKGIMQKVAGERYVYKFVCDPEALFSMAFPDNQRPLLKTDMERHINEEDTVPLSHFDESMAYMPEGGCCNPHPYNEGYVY
Chain of ETV6 (P41212 whole entry): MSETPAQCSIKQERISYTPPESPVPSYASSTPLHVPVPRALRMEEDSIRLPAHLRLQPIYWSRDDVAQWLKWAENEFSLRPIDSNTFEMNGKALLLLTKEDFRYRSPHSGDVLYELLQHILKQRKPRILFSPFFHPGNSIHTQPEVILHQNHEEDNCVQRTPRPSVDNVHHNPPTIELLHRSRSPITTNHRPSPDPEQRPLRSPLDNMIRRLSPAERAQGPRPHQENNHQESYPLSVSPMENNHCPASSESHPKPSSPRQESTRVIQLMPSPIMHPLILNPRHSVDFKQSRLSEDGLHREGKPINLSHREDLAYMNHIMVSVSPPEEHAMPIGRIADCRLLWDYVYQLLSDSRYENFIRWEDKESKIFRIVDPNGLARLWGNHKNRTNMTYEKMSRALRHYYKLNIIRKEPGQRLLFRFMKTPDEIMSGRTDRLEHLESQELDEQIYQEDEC
Chain of ELF4 (Q99607 whole entry): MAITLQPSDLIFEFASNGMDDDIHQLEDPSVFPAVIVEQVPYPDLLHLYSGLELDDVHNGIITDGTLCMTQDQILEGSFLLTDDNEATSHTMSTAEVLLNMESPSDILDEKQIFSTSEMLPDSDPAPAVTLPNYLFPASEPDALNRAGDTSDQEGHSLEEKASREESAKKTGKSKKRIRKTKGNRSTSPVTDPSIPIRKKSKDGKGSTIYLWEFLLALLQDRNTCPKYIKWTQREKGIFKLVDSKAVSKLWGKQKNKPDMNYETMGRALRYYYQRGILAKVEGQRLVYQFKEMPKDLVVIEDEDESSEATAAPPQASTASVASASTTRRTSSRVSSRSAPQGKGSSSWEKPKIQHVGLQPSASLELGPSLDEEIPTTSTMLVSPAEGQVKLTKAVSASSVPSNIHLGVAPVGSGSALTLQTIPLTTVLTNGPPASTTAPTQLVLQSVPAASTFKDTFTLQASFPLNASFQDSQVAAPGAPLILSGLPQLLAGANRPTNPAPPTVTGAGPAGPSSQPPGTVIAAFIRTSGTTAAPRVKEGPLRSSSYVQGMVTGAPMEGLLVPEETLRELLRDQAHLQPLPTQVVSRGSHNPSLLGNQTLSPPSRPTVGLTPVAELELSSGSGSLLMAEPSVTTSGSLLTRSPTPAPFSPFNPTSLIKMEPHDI

Sequence	binding signal (FEV)	binding signal (ETV5)	binding signal (SPIC)	binding signal (ELF4)	binding signal (ELK4)	binding signal (ETV2)	binding signal (ELF3)	binding signal (ETV1)	binding signal (ERF)	binding signal (ETV3L)	binding signal (ETS2)	binding signal (SPDEF)	binding signal (ETV7)	binding signal (ELF5)	binding signal (ETV3)	binding signal (ETV6)
TGTCCC	1.39 fold enrichment (6-mer frequency, TF over GST control)	1.35 fold enrichment (6-mer frequency, TF over GST control)	1.26 fold enrichment (6-mer frequency, TF over GST control)	1.29 fold enrichment (6-mer frequency, TF over GST control)	1.4 fold enrichment (6-mer frequency, TF over GST control)	1.44 fold enrichment (6-mer frequency, TF over GST control)	1.65 fold enrichment (6-mer frequency, TF over GST control)	1.31 fold enrichment (6-mer frequency, TF over GST control)	1.26 fold enrichment (6-mer frequency, TF over GST control)	1.18 fold enrichment (6-mer frequency, TF over GST control)	1.41 fold enrichment (6-mer frequency, TF over GST control)	1.34 fold enrichment (6-mer frequency, TF over GST control)	1.46 fold enrichment (6-mer frequency, TF over GST control)	1.44 fold enrichment (6-mer frequency, TF over GST control)	1.2 fold enrichment (6-mer frequency, TF over GST control)	1.28 fold enrichment (6-mer frequency, TF over GST control)
CCATAC	1.16 fold enrichment (6-mer frequency, TF over GST control)	1.16 fold enrichment (6-mer frequency, TF over GST control)	1.13 fold enrichment (6-mer frequency, TF over GST control)	1.27 fold enrichment (6-mer frequency, TF over GST control)	1.14 fold enrichment (6-mer frequency, TF over GST control)	1.06 fold enrichment (6-mer frequency, TF over GST control)	1.06 fold enrichment (6-mer frequency, TF over GST control)	1.15 fold enrichment (6-mer frequency, TF over GST control)	1.27 fold enrichment (6-mer frequency, TF over GST control)	1.22 fold enrichment (6-mer frequency, TF over GST control)	1.18 fold enrichment (6-mer frequency, TF over GST control)	1.2 fold enrichment (6-mer frequency, TF over GST control)	1.14 fold enrichment (6-mer frequency, TF over GST control)	1.09 fold enrichment (6-mer frequency, TF over GST control)	1.08 fold enrichment (6-mer frequency, TF over GST control)	1.21 fold enrichment (6-mer frequency, TF over GST control)
CAACCT	1.21 fold enrichment (6-mer frequency, TF over GST control)	1.18 fold enrichment (6-mer frequency, TF over GST control)	1.13 fold enrichment (6-mer frequency, TF over GST control)	1.11 fold enrichment (6-mer frequency, TF over GST control)	1.15 fold enrichment (6-mer frequency, TF over GST control)	1.28 fold enrichment (6-mer frequency, TF over GST control)	1.12 fold enrichment (6-mer frequency, TF over GST control)	1.2 fold enrichment (6-mer frequency, TF over GST control)	1.26 fold enrichment (6-mer frequency, TF over GST control)	1.13 fold enrichment (6-mer frequency, TF over GST control)	1.2 fold enrichment (6-mer frequency, TF over GST control)	1.19 fold enrichment (6-mer frequency, TF over GST control)	1.09 fold enrichment (6-mer frequency, TF over GST control)	1.2 fold enrichment (6-mer frequency, TF over GST control)	1.1 fold enrichment (6-mer frequency, TF over GST control)	1.18 fold enrichment (6-mer frequency, TF over GST control)
